G9a inh – blocks human histone lysine methyltransferase G9a; Q96KQ7; G9a H3K9 monomethylation, AlphaScreen, 2 h; Potency, µM (highest dose often 102 µM), for inactives: at the highest dose activity, negative = inhibition, usual class: inhibitors; hit rate 8.8% among 350,000; note: potency is the fitted concentration of half-maximal effect; % is set by controls: 0 for no effect and ±100 for the full control effect; nearly all actives have a fitted effect of over 75% in size
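Enzyme 20 nM + cpd, 15 min RT; add b-H3K9 pep 500 nM / SAM 20 uM; 2 h RT; anti-H3K9me1 Ab 0.5 ug/mL + SA donor / anti-rabbit acceptor beads 20 ug/mL each, 10 min; AlphaScreen read.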
HP1b chromo inh – inhibitors of HP1-beta chromodomain binding to methylated histone tails; P83916; AlphaScreen HP1-beta / biotin-H3K9me3 peptide binding; Potency, µM (series often up to 114 µM), for the others: at the top dose activity change, negative = inhibition, hits mostly inhibitors; hit rate 0.56% among 390,000; note: potency is the fitted concentration of half-maximal effect; nearly all actives have a fitted effect of over 70% in size
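Compound inhibition of the preformed complex between 50 nM HP1-beta and 50 nM biotinylated H3K9me3 peptide was read by AlphaScreen. Buffer was PBS pH 7.4 with 0.01% Tween-20. Incubations ran 30 min at room temperature, with 10 ug/mL donor/acceptor beads.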
BAZ2B block – blocks human BAZ2B; Q9UIF8; AlphaScreen BAZ2B-H3K14Ac peptide displacement; hit rate 4.4% among 360,000; Potency, µM (top dose mostly 114 µM), inactives show at the highest dose activity change, negative = inhibition, hits mostly inhibitors; note: potency is the fitted concentration of half-maximal effect; % is set by controls: 0 for no effect and ±100 for the full control effect; nearly all actives have a fitted effect of over 60% in size
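Protein-peptide AlphaScreen: BAZ2B 50 nM, b-H3K14Ac 50 nM, 1x PBS pH 7.4 + 0.01% Tween-20. Preincubation 30 min RT; cpd 30 min RT (top 110 uM); beads 20 min RT, light-protected.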
CtBP-E1A inh – blocks the CtBP interaction with E1A. AlphaScreen GST-E1A/His-CtBP binding, 1536-well; hits give low values. activity change, % (no concentration beside the values). hit rate 0.49% among 340,000; in the data active = activity change below about -65%; inconclusive = mostly about -30% to -63%; note: % is set by controls: 0 for no effect and ±100 for the full control effect
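GST-E1A and His-tagged CtBP (125 nM each as 5X stock) were preincubated with pin-transferred compound for 2 h at 37 °C in the dark, then glutathione donor and nickel acceptor beads were added for 1 h before AlphaScreen reading.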
JMJD2A Tudor inh – JMJD2A Tudor domain (human) inhibition; O75164; AlphaScreen JMJD2A-Tudor / H3K4me3 peptide binding; Potency, µM (doses to about 114 µM), inactives show at the highest dose activity change, negative = inhibition, actives largely listed as inhibitors; hit rate 4.4% among 390,000; AID 504339; note: potency is the fitted concentration of half-maximal effect; % is set by controls: 0 for no effect and ±100 for the full control effect; nearly all actives have a fitted effect of over 50% in size
Six1-Eya2 inh – Six1/Eya2 interaction inhibition; Q15475+O00167; AlphaScreen GST-Six1/His-Eya2 binding, biochemical; hits give low values; activity change, % (test concentration not listed); hit rate 0.56% among 360,000; in the data active = activity change below about -65%; inconclusive = mostly about -30% to -63%; note: % is set by controls: 0 for no effect and ±100 for the full control effect
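Compounds are tested against tagged Six1 and Eya2 proteins bridged by glutathione donor and nickel acceptor beads; after a one-hour incubation at 37 °C without light, AlphaScreen emission is recorded.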
Active calls of the source: *; ? = inconclusive; / = no result given; [ ] = dose if it differs, or a comment. Rows were chosen to be rich in hits. Some 10% of all compounds tested hit in one or more screens of this group. Unless noted, calls come from the whole dose curve; as a rule, active = well fitted inhibition curve with a large enough effect; inconclusive = small, poorly fitted or top-dose-only effect; inactive = no such curve, though single readings can be large or run the other way.

SMILES | G9a inh | HP1b chromo inh | BAZ2B block | CtBP-E1A inh | JMJD2A Tudor inh | Six1-Eya2 inh
Cc1ccc(NC(c2cccc(Cl)c2)c2nnc(-c3ccccc3)o2)cc1F (stereo not given) | -3%[59 µM] | 15% | ? | / | -16% | /
O=C(CCCNC(=O)c1ccc(Cl)cc1)Nc1ncccc1O | 16% | 21% | ? | -23 | -18% | -12
COn1c(SC2CCCCC2)nc2ccccc2c1=O | 22µM* | 78% | 43% | 5 | 27% | 5
CCN(CC)CCCN1C(=O)C(=O)/C(=C(/O)c2ccc(C)cc2)C1c1ccccn1 (stereo not given) | 14µM* | -1% | ? | -2 | 89µM* | 0
COc1ccc(N2CCN(CCCNC(=O)c3cc(Nc4ccc(OC)cc4OC)nc4ccccc34)CC2)cc1 | 13µM* | ? | 16µM* | / | 25µM* | /
O=S(=O)(Nc1ccc(N2CCOCC2)cc1)c1ccc2ccccc2c1 | 40µM* | -23% | ? | 3 | ? | -10
CC(=O)Nc1c(C)nn(-c2ccccc2)c1N1CCC(C(=O)Nc2ccccc2C(F)(F)F)CC1 | 32%[59 µM] | 25%[57 µM] | 10% | / | -5% | /
O=C(CSc1nnc(Cn2c(=O)sc3ccccc32)n1-c1ccccc1)Nc1nccs1 | 35µM* | 50% | -9% | -16 | -16% | 0
O=C(Nc1nnc(SCCC2OCCO2)s1)C1CC(=O)N(c2ccccc2)C1 (stereo not given) | 22µM* | 31% | -24% | 2 | -14% | 24
COc1ccc(C(=O)CSc2nnc(CCc3ccccc3)n2-c2ccccc2)cc1 | 40µM* | 17% | -1% | -6 | 56µM* | -2
CC(=O)Nc1nonc1-c1nc2ccccc2n1Cc1ccccc1Br | 7%[59 µM] | 32% | -5% | / | 0% | /
CS(=O)(=O)N1N=C(c2ccco2)CC1c1ccco1 (stereo not given) | 71µM* | 20% | 50µM* | / | -35% | -13
CC(=O)O/N=C1\C(=O)N(Cc2ccc(C)cc2)c2ccccc21 | 50µM* | 1% | -29% | -18 | -32% | -2
COCCNC(=O)c1nc2ccccc2s1 | -5% | 52% | -28% | 8 | 0% | 1
O=C(Nc1ccc(F)c([N+](=O)[O-])c1)C(=O)c1c(O)[nH]c2ccccc12 | 28µM* | 11% | ? | -9 | -35% | 0
CC(C)c1ccc2occ(CC(=O)Nc3ccccc3Cl)c2c1 | 49%[59 µM] | 122% | 45% | / | 139% | /
CCn1c(C)cc(/C=C2/SC(=S)N(CC(=O)O)C2=O)c1C | 50µM* | 1% | -32% | -7 | -31% | -6
Cc1ccccc1CS(=O)(=O)c1nnc([C@H](CC(C)C)NC(=O)OC(C)(C)C)o1 | 35µM* | 21% | 5% | -2 | -24% | -9
Cc1ccc(-c2c(C)n3c4c(=O)n(C)c(=O)n(C)c4nc3n2CCO)cc1 | 10%[59 µM] | 24% | -23% | / | -12% | /
CC(C)c1ccc2c(c1)C(c1cccs1)=NNC(c1ccncc1)=N2 | 28µM* | 13% | ? | 2 | -33% | -1
Cc1ccc(C(=O)N/N=C/c2c(O)ccc3ccccc23)cn1 | ? | 41% | 0% | / | ? | -74*
NC(=O)CSc1oc(-c2ccco2)nc1S(=O)(=O)c1ccc(Cl)cc1 | 32µM* | 11% | -25% | 17 | -19% | -6
CN1C(=O)/C(=N\OC(=O)c2ccccc2Cl)c2ccccc21 | ? | 49% | ? | / | -9% | 4
C/C(=N\NC(=O)C1CC1)c1ccc(Cl)c(Cl)c1 | 6% | 25% | 5% | -5 | -8% | 5
CCc1nc2ccc(Cc3ccc4nc(CC)[nH]c4c3)cc2[nH]1 | 45µM* | 45% | -14% | / | -10% | -13
SMILES | G9a inh | HP1b chromo inh | BAZ2B block | CtBP-E1A inh | JMJD2A Tudor inh | Six1-Eya2 inh
Cc1ccc(C)c(CN2C(=O)c3ccccc3S(=O)(=O)c3ccc(C(=O)Nc4cc(F)ccc4F)cc32)c1 | -25%[59 µM] | 22% | -11% | / | -21% | /
Cc1cc(=S)c2cccc(C)c2[nH]1 | 56µM* | -16% | -30% | -8 | -20% | -6
Cc1ccc(CN2C(=O)c3ccccc3Sc3ccc(C(=O)N4CCOCC4)cc32)cc1 | 2%[59 µM] | -4% | -12% | / | -29% | /
CN(CCCCCCN(C)Cc1ccccc1O)Cc1ccccc1O | / | ? | 50µM* | / | 20µM* | -2
Cn1c(N)cc(=O)[nH]c1=S | / | 30% | / | 16 | ? | 0
Cc1ccc(Cl)cc1NC(=O)N1CCC(CN2CCc3ccccc3C2)CC1 | -26%[59 µM] | 29% | -2% | / | -23% | /
COc1cccc(OC)c1NC(=O)c1ccc(-c2cc(Cl)ccc2Cl)o1 | / | / | / | -10 | / | -8
COc1ccc(NC(=O)CSc2nc3c(c(=O)[nH]2)CN(Cc2ccccc2)CC3)cc1Cl | -28%[59 µM] | -1% | -15% | / | -18% | /
O=C(CN1C2=NCCCN2c2ccccc21)c1ccc(Br)s1 | 50µM* | 9% | -34% | -3 | -18% | 1
COc1cc(/C=N/NC(=O)c2cccc(S(=O)(=O)N3CCOCC3)c2)cc(OC)c1O | 40µM* | 17% | -13% | -16 | -19% | -5
Cc1[nH]n(-c2ccccc2)c(=O)c1-c1cccc(Cl)c1 | -16%[0.0925 µM] | 8% | ? | -2 | -10% | -2
CC(c1ccco1)N(C(=O)c1ccccc1NS(=O)(=O)c1ccc(Cl)c([N+](=O)[O-])c1)c1ccccn1 (stereo not given) | ? | -1% | ? | 21 | -33% | -10
O=C(CCCN1C(=O)/C(=C/c2ccccc2Cl)SC1=S)N1CCCC1 | -6%[12.7 µM] | ? | 14µM* | / | 14µM* | ?
COc1ccc(S(=O)(=O)N2CCC(N3CCN(Cc4ccccc4)CC3)CC2)cc1 | 22µM* | ? | 25µM* | 2 | 5.6µM* | 1
Cc1ccccc1CN1C(=O)c2ccccc2S(=O)c2ccc(C(=O)NCc3ccccc3)cc21 (stereo not given) | -4%[59 µM] | 23% | 1% | / | -18% | /
Cn1c(Cc2cccc3ccccc23)nnc1SCc1ccc([N+](=O)[O-])cc1 | 10µM* | -8% | -39% | -6 | ? | -17
C=CCn1c(CNC(=O)c2cccs2)n[nH]c1=S | 25µM* | 15% | 22% | -8 | ? | 10

High-throughput results: PubChem BioAssay, National Center for Advancing Translational Sciences (NCATS)
